According to PubChem BioAssay (NCATS):
Results filed as inconclusive are left out. A call without a number means that no potency is given here. Values without a mark were called inactive. Activity calls are given as the source filed them. Calls come from the whole dose curve; as a rule, active = well fitted curve in the direction sought with a large enough effect; inconclusive = small, poorly fitted or top-dose-only effect, or another doubt; inactive = no such curve, though single readings can be large; an effect the other way counts as inactive or inconclusive.

Legend:
NIH3T3 = test: qHTS assay to identify novel small-molecules to repurpose for Merkel cell carcinoma treatment (AID 1296009); conditions: MCC and control cell lines, CellTiter-Glo viability, 72 h; at 44.8 µM (top of the series) unless noted; note: nearly all actives have a fitted effect of over 60% in size
Method in brief: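 CellTiter-Glo luminescence after 72 hr compound exposure at 37 degree celsius gave cell viability. Libraries NPC and MIPE were run as 8- and 11-point dose responses; RLUs normalized to DMSO (negative) and no-cell (cytotoxicity) controls.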

C33A = test: Primary qHTS to identify gynecologic anti-cancer compounds using libraries of approved drugs and bioactive compounds (AID 1345084); conditions: Gynecologic cancer cell panel viability, ATPlite luminescence, 48 h; series mostly up to 57.5 µM; note: nearly all actives have a fitted effect of over 55% in size; note: potency is the fitted concentration of half-maximal effect
Method in brief: (§1)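 ATP-based viability (ATPlite), 1,000 cells/well, 16 h pre-incubation, 48 h compound at 37 C, 5% CO2, 15 min RT before read.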

CAOV3 = test: as above; conditions: Gynecologic cancer cell panel viability, ATPlite luminescence, 48 h; series mostly up to 57.5 µM
Method in brief: as §1

CASKI = test: as above; conditions: Gynecologic cancer cell panel viability, ATPlite luminescence, 48 h; series mostly up to 57.5 µM
Method in brief: as §1

Es-2 = test: as above; conditions: Gynecologic cancer cell panel viability, ATPlite luminescence, 48 h; series mostly up to 57.5 µM
Method in brief: as §1

HeLa = test: as above; conditions: Gynecologic cancer cell panel viability, ATPlite luminescence, 48 h; series mostly up to 57.5 µM
Method in brief: as §1

Hek293T = test: as above; conditions: Gynecologic cancer cell panel viability, ATPlite luminescence, 48 h, control line for the selectivity index; series mostly up to 57.5 µM
Method in brief: as §1

JEG-3 = test: as above; conditions: Gynecologic cancer cell panel viability, ATPlite luminescence, 48 h; series mostly up to 57.5 µM
Method in brief: as §1

OV90 = test: as above; conditions: Gynecologic cancer cell panel viability, ATPlite luminescence, 48 h; series mostly up to 57.5 µM
Method in brief: as §1

SKOV3 = test: as above; conditions: Gynecologic cancer cell panel viability, ATPlite luminescence, 48 h; series mostly up to 57.5 µM
Method in brief: as §1

Tov-21-G = test: as above; conditions: Gynecologic cancer cell panel viability, ATPlite luminescence, 48 h; series mostly up to 57.5 µM
Method in brief: as §1

Tov112D = test: as above; conditions: Gynecologic cancer cell panel viability, ATPlite luminescence, 48 h; series mostly up to 57.5 µM
Method in brief: as §1

PA-1 = test: as above; conditions: Gynecologic cancer cell panel viability, ATPlite luminescence, 48 h; series mostly up to 57.5 µM
Method in brief: as §1

## COc1cc(C(CO)C(OC2OC(CO)C(O)C(O)C2O)c2ccc(O)c(OC)c2)ccc1O (stereo not drawn)
NIH3T3
  outcome: inactive [at 17.4 µM]
C33A
  Potency: inactive
CAOV3
  Potency: inactive
CASKI
  outcome: inactive
Es-2
  Potency: inactive
HeLa
  Potency: inactive
Hek293T
  Potency: inactive
JEG-3
  Potency: inactive
OV90
  Potency: inactive
SKOV3
  Potency: inactive
Tov-21-G
  Potency: inactive
Tov112D
  Potency: inactive

## O=[N+]([O-])c1cc(Cl)ccc1S(=O)(=O)N1CCN(Cc2ccccc2)CC1
NIH3T3
  outcome: inactive
C33A
  Potency: inactive
CAOV3
  Potency: inactive
CASKI
  outcome: inactive
Es-2
  Potency: inactive
HeLa
  Potency: inactive
JEG-3
  Potency: inactive
OV90
  Potency: inactive
PA-1
  Potency: inactive
Tov-21-G
  Potency: inactive
Tov112D
  Potency: inactive

## O=C(/C=C/N1C[C@@H]2C[C@@H]1CN2c1ccccn1)c1ccccc1O
NIH3T3
  outcome: inactive
C33A
  Potency: inactive
CAOV3
  Potency: inactive
CASKI
  outcome: inactive
Es-2
  Potency: inactive
HeLa
  Potency: inactive
Hek293T
  Potency: inactive
JEG-3
  Potency: inactive
OV90
  Potency: inactive
PA-1
  Potency: inactive
Tov-21-G
  Potency: inactive
Tov112D
  Potency: inactive

## O=C(O)c1ccc(NC(=O)[C@H](CC2CCCC2)n2cnc(C(F)(F)F)c2)nc1
NIH3T3
  outcome: inactive
C33A
  Potency: inactive
CAOV3
  Potency: inactive
CASKI
  outcome: inactive
Es-2
  Potency: inactive
Hek293T
  Potency: inactive
JEG-3
  Potency: inactive
OV90
  Potency: inactive
PA-1
  Potency: inactive
SKOV3
  Potency: inactive
Tov-21-G
  Potency: inactive
Tov112D
  Potency: inactive

## C=Cc1cc2oc(-c3ccc(O)c(F)c3)nc2cc1O
NIH3T3
  outcome: inactive
C33A
  Potency: inactive
CAOV3
  Potency: inactive
CASKI
  outcome: inactive
Es-2
  Potency: inactive
Hek293T
  Potency: inactive
JEG-3
  Potency: inactive
OV90
  Potency: 25.1 µM (active)
PA-1
  Potency: inactive
SKOV3
  Potency: inactive
Tov-21-G
  Potency: inactive
Tov112D
  Potency: inactive

## O=c1[nH]ccc2nc(-c3ccc(CN4CCC(c5nc(-c6ccccn6)n[nH]5)CC4)cc3)c(-c3ccccc3)cc12
NIH3T3
  outcome: inactive
C33A
  Potency: inactive
CAOV3
  Potency: inactive
CASKI
  outcome: inactive
Es-2
  Potency: inactive
HeLa
  Potency: inactive
JEG-3
  Potency: inactive
OV90
  Potency: inactive
PA-1
  Potency: inactive
Tov-21-G
  Potency: inactive
Tov112D
  Potency: inactive

## NC(=O)[C@@H]1CC[C@H](c2ccc(OCc3ccccc3F)cc2)N1
NIH3T3
  outcome: inactive
C33A
  Potency: inactive
CAOV3
  Potency: inactive
CASKI
  outcome: inactive
Es-2
  Potency: inactive
HeLa
  Potency: inactive
Hek293T
  Potency: inactive
JEG-3
  Potency: inactive
PA-1
  Potency: inactive
Tov112D
  Potency: inactive

## NC[C@@H]1O[C@@H](O[C@@H]2[C@@H](O[C@@H]3O[C@H](CO)[C@@H](O)[C@H]3O)[C@H](O)[C@@H](N)C[C@H]2N)[C@@H](N)[C@H](O)[C@H]1O
NIH3T3
  outcome: inactive [at 9.27 µM]
C33A
  activity change, negative = cytotoxicity: 8.18% [at 11.6 µM]
CAOV3
  activity change, negative = cytotoxicity: 0.692% [at 11.6 µM]
CASKI
  activity change, negative = cytotoxicity: 0.509% [at 11.6 µM]
Es-2
  activity change, negative = cytotoxicity: 6.5% [at 11.6 µM]
HeLa
  activity change, negative = cytotoxicity: 15.1% [at 11.6 µM]
Hek293T
  activity change, negative = cytotoxicity: 17.2% [at 11.6 µM]
JEG-3
  activity change, negative = cytotoxicity: 7.01% [at 11.6 µM]
OV90
  activity change, negative = cytotoxicity: 0.365% [at 11.6 µM]
SKOV3
  activity change, negative = cytotoxicity: 2.15% [at 11.6 µM]
Tov-21-G
  activity change, negative = cytotoxicity: -2.07% [at 11.6 µM]
Tov112D
  activity change, negative = cytotoxicity: -1.83% [at 11.6 µM]

## O=C(/C=C/c1ccc(O)c(O)c1)O[C@H]1[C@H](OC2CCCCC2O)O[C@H](CO)[C@@H](O)[C@@H]1O (stereo partly drawn)
NIH3T3
  outcome: inactive [at 17.4 µM]
C33A
  Potency: inactive
CAOV3
  Potency: inactive
CASKI
  outcome: inactive
Es-2
  Potency: inactive
HeLa
  Potency: 11.2 µM (active)
Hek293T
  Potency: inactive
JEG-3
  Potency: inactive
OV90
  Potency: inactive
Tov-21-G
  Potency: inactive
Tov112D
  Potency: inactive

## C/C1=C\CC[C@]2(C)O[C@H]2C(=O)c2c(C)coc2C1
NIH3T3
  outcome: inactive
C33A
  Potency: 7.94 µM (active)
CAOV3
  Potency: 15.8 µM (active)
CASKI
  outcome: inactive
Es-2
  Potency: 11.2 µM (active)
HeLa
  Potency: 7.94 µM (active)
Hek293T
  Potency: 10 µM (active)
OV90
  Potency: inactive
PA-1
  Potency: 10 µM (active)
SKOV3
  Potency: 7.94 µM (active)
Tov-21-G
  Potency: 8.91 µM (active)
Tov112D
  Potency: 4.47 µM (active)

## CC1CC(=O)C2C(O)(C1)CC(O)C13OC1c1c(O)cccc1C(=O)C23O (stereo not drawn)
NIH3T3
  outcome: inactive
C33A
  Potency: inactive
CAOV3
  Potency: inactive
CASKI
  outcome: inactive
Es-2
  Potency: inactive
HeLa
  Potency: inactive
JEG-3
  Potency: inactive
OV90
  Potency: inactive
PA-1
  Potency: inactive
SKOV3
  Potency: inactive
Tov-21-G
  Potency: inactive
Tov112D
  Potency: inactive

## CC1(C)CCC2(C(=O)O)C(O)CC3(C)C(=CCC4C5(C)CCC(OC6OC(CO)C(O)C(O)C6OC6OC(CO)C(O)C(O)C6OC6OCC(O)(CO)C6O)C(C)(C)C5CCC43C)C2C1 (stereo not drawn)
NIH3T3
  outcome: inactive [at 9.27 µM]
C33A
  activity change, negative = cytotoxicity: -3% [at 11.6 µM]
CAOV3
  activity change, negative = cytotoxicity: 12.3% [at 11.6 µM]
CASKI
  activity change, negative = cytotoxicity: -10.6% [at 11.6 µM]
Es-2
  activity change, negative = cytotoxicity: -1.15% [at 11.6 µM]
Hek293T
  activity change, negative = cytotoxicity: 13.1% [at 11.6 µM]
JEG-3
  activity change, negative = cytotoxicity: -1.43% [at 11.6 µM]
OV90
  activity change, negative = cytotoxicity: -4.37% [at 11.6 µM]
PA-1
  activity change, negative = cytotoxicity: -4.82% [at 11.6 µM]
SKOV3
  activity change, negative = cytotoxicity: 9.15% [at 11.6 µM]
Tov-21-G
  activity change, negative = cytotoxicity: -4.95% [at 11.6 µM]
Tov112D
  activity change, negative = cytotoxicity: 1.07% [at 11.6 µM]

## Cc1ncc(Cl)cc1NCc1ccc(C(=O)NC(CC2CCCC2)C(=O)NC2CC2)s1 (stereo not drawn)
NIH3T3
  outcome: inactive
C33A
  Potency: inactive
CAOV3
  Potency: inactive
CASKI
  outcome: inactive
Es-2
  Potency: inactive
HeLa
  Potency: inactive
Hek293T
  Potency: inactive
JEG-3
  Potency: inactive
OV90
  Potency: inactive
PA-1
  Potency: inactive
Tov-21-G
  Potency: inactive
Tov112D
  Potency: inactive

## C/C1=C\CC(C)(C)/C=C/C/C(C(=O)O)=C/CC1
NIH3T3
  outcome: inactive
C33A
  Potency: inactive
CAOV3
  Potency: inactive
CASKI
  outcome: inactive
Es-2
  Potency: inactive
HeLa
  Potency: inactive
Hek293T
  Potency: inactive
OV90
  Potency: inactive
PA-1
  Potency: inactive
SKOV3
  Potency: inactive
Tov-21-G
  Potency: inactive
Tov112D
  Potency: inactive

## Cc1c(-c2ccc3c(c2)OCO3)oc2ccc(C(O)C(C)O)cc12 (stereo not drawn)
NIH3T3
  outcome: inactive
C33A
  Potency: inactive
CAOV3
  Potency: inactive
CASKI
  outcome: inactive
Es-2
  Potency: inactive
HeLa
  Potency: inactive
Hek293T
  Potency: inactive
JEG-3
  Potency: inactive
PA-1
  Potency: inactive
Tov112D
  Potency: inactive
